From the supplement of paper PMC4466140

Biological target: AgAbp1
Assay: SPOT peptide array binding signal intensity (averaged, normalized) (arbitrary units (background-subtracted, floor 0; scale differs between SH3 domains)); higher = stronger binding of the SH3 domain to the peptide
Outline: (§1)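 Cellulose membranes carried synthetic 15-mer peptides with cysteines swapped for serines. These were incubated overnight at 4°C with 10 μg/ml of GST-fused SH3 domains from four yeast species in TBS-based blocking buffer. Binding signal, detected with anti-GST antibody and quantified in Genespotter, is the normalized, background-subtracted spot intensity averaged over replicates, in arbitrary units specific to each domain.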

| Binder | SPOT peptide array binding signal intensity |
| --- | --- |
| RFKRHRLEFPFNESE | 154 |

Biological target: AgBbc1
Assay: as above
Outline: as §1

| Binder | SPOT peptide array binding signal intensity |
| --- | --- |
| RFKRHRLEFPFNESE | 38.5 |

Biological target: AgBem1-D1
Assay: as above
Outline: as §1

| Binder | SPOT peptide array binding signal intensity |
| --- | --- |
| RFKRHRLEFPFNESE | 120 |

Biological target: AgBzz1-D1
Assay: as above
Outline: as §1

| Binder | SPOT peptide array binding signal intensity |
| --- | --- |
| RFKRHRLEFPFNESE | 58 |

Biological target: AgBzz1-D2
Assay: as above
Outline: as §1

| Binder | SPOT peptide array binding signal intensity |
| --- | --- |
| RFKRHRLEFPFNESE | 71 |

Biological target: AgCyk3
Assay: as above
Outline: as §1

| Binder | SPOT peptide array binding signal intensity |
| --- | --- |
| RFKRHRLEFPFNESE | ≤ 0 |

Biological target: AgFus1
Assay: as above
Outline: as §1

| Binder | SPOT peptide array binding signal intensity |
| --- | --- |
| RFKRHRLEFPFNESE | 378 |

Biological target: AgHof1
Assay: as above
Outline: as §1

| Binder | SPOT peptide array binding signal intensity |
| --- | --- |
| RFKRHRLEFPFNESE | 28 |

Biological target: AgHse1
Assay: as above
Outline: as §1

| Binder | SPOT peptide array binding signal intensity |
| --- | --- |
| RFKRHRLEFPFNESE | 929 |

Biological target: AgLsb1
Assay: as above
Outline: as §1

| Binder | SPOT peptide array binding signal intensity |
| --- | --- |
| RFKRHRLEFPFNESE | 1.5 |

Biological target: AgLsb4
Assay: as above
Outline: as §1

| Binder | SPOT peptide array binding signal intensity |
| --- | --- |
| RFKRHRLEFPFNESE | 78 |

Biological target: AgMyo5
Assay: as above
Outline: as §1

| Binder | SPOT peptide array binding signal intensity |
| --- | --- |
| RFKRHRLEFPFNESE | 0.75 |

Biological target: AgNbp2
Assay: as above
Outline: as §1

| Binder | SPOT peptide array binding signal intensity |
| --- | --- |
| RFKRHRLEFPFNESE | 37 |

Biological target: AgRvs167
Assay: as above
Outline: as §1

| Binder | SPOT peptide array binding signal intensity |
| --- | --- |
| RFKRHRLEFPFNESE | 5.33 |

Biological target: AgSho1
Assay: as above
Outline: as §1

| Binder | SPOT peptide array binding signal intensity |
| --- | --- |
| RFKRHRLEFPFNESE | 46 |

Biological target: AgSla1-D1-D2
Assay: as above
Outline: as §1

| Binder | SPOT peptide array binding signal intensity |
| --- | --- |
| RFKRHRLEFPFNESE | 98 |

Biological target: AgSla1-D3
Assay: as above
Outline: as §1

| Binder | SPOT peptide array binding signal intensity |
| --- | --- |
| RFKRHRLEFPFNESE | 8 |

Biological target: CaAbp1-D1
Assay: as above
Outline: as §1

| Binder | SPOT peptide array binding signal intensity |
| --- | --- |
| RFKRHRLEFPFNESE | 759 |

Biological target: CaAbp1-D2
Assay: as above
Outline: as §1

| Binder | SPOT peptide array binding signal intensity |
| --- | --- |
| RFKRHRLEFPFNESE | 598 |

Biological target: CaBbc1
Assay: as above
Outline: as §1

| Binder | SPOT peptide array binding signal intensity |
| --- | --- |
| RFKRHRLEFPFNESE | 107 |

Biological target: CaBem1-D1
Assay: as above
Outline: as §1

| Binder | SPOT peptide array binding signal intensity |
| --- | --- |
| RFKRHRLEFPFNESE | 164 |

Biological target: CaBzz1-D1
Assay: as above
Outline: as §1

| Binder | SPOT peptide array binding signal intensity |
| --- | --- |
| RFKRHRLEFPFNESE | 34.5 |

Biological target: CaBzz1-D2
Assay: as above
Outline: as §1

| Binder | SPOT peptide array binding signal intensity |
| --- | --- |
| RFKRHRLEFPFNESE | 34.8 |

Biological target: CaCyk3
Assay: as above
Outline: as §1

| Binder | SPOT peptide array binding signal intensity |
| --- | --- |
| RFKRHRLEFPFNESE | 3 |

Biological target: CaFus1
Assay: as above
Outline: as §1

| Binder | SPOT peptide array binding signal intensity |
| --- | --- |
| RFKRHRLEFPFNESE | 608 |

Biological target: CaHof1
Assay: as above
Outline: as §1

| Binder | SPOT peptide array binding signal intensity |
| --- | --- |
| RFKRHRLEFPFNESE | 1.5 |

Biological target: CaHse1
Assay: as above
Outline: as §1

| Binder | SPOT peptide array binding signal intensity |
| --- | --- |
| RFKRHRLEFPFNESE | 16 |

Biological target: CaLsb1
Assay: as above
Outline: as §1

| Binder | SPOT peptide array binding signal intensity |
| --- | --- |
| RFKRHRLEFPFNESE | ≤ 0 |

Biological target: CaLsb4
Assay: as above
Outline: as §1

| Binder | SPOT peptide array binding signal intensity |
| --- | --- |
| RFKRHRLEFPFNESE | 31 |

Biological target: CaMyo5
Assay: as above
Outline: as §1

| Binder | SPOT peptide array binding signal intensity |
| --- | --- |
| RFKRHRLEFPFNESE | 13.2 |

Biological target: CaNbp2
Assay: as above
Outline: as §1

| Binder | SPOT peptide array binding signal intensity |
| --- | --- |
| RFKRHRLEFPFNESE | 342 |

Biological target: CaRvs167
Assay: as above
Outline: as §1

| Binder | SPOT peptide array binding signal intensity |
| --- | --- |
| RFKRHRLEFPFNESE | 25.7 |

Biological target: CaRvs167-3
Assay: as above
Outline: as §1

| Binder | SPOT peptide array binding signal intensity |
| --- | --- |
| RFKRHRLEFPFNESE | 211 |

Biological target: CaSho1
Assay: as above
Outline: as §1

| Binder | SPOT peptide array binding signal intensity |
| --- | --- |
| RFKRHRLEFPFNESE | 939 |

Biological target: CaSla1-D1-D2
Assay: as above
Outline: as §1

| Binder | SPOT peptide array binding signal intensity |
| --- | --- |
| RFKRHRLEFPFNESE | 7 |

Biological target: CaSla1-D3
Assay: as above
Outline: as §1

| Binder | SPOT peptide array binding signal intensity |
| --- | --- |
| RFKRHRLEFPFNESE | 4 |

Biological target: ScAbp1
Assay: as above
Outline: as §1

| Binder | SPOT peptide array binding signal intensity |
| --- | --- |
| RFKRHRLEFPFNESE | 236 |
